# Measured values as given in PubChem BioAssay AID2280 (The Scripps Research Institute Molecular Screening Center, 2010).
# Screen size: about 320,000 compounds; about 1,400 (0.44%) were called active.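 How the source made its calls: active means percent inhibition above a per-plate cutoff, the plate mean of test compounds plus 3 SD (cut at about 30% in these data); inactive means the rest.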 Shown is part of a subset that was picked to be rich in actives.
# Biological target: Female germline-specific tumor suppressor gld-1 (Caenorhabditis elegans) (UniProt Q17339)
# Sequence (Q17339 whole entry, looked up): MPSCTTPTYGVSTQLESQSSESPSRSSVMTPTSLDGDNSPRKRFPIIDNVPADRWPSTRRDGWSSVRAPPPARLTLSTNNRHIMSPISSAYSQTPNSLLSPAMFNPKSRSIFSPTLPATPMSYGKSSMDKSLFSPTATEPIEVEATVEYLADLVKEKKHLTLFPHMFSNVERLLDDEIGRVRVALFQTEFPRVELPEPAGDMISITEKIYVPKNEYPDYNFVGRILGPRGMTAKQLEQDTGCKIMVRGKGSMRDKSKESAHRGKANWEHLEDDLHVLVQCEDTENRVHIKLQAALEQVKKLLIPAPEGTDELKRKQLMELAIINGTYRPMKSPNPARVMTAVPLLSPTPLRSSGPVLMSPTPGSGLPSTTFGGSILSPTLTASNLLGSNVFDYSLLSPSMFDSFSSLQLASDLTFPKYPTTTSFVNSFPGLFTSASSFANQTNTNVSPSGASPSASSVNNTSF
# Experiment: small molecules blocking C. elegans GLD-1 RNA recognition – biochemical, fluorescence polarization, primary screen (AID 2280);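 further: 0% = DMSO wells with GLD-1 and probe and 100% = wells lacking GLD-1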
# Details: purified GLD-1 + fluorescein TGE RNA, at 5.96 µM, active compounds read high
row,SMILES,inhibition
1,Cc1ccc(/C=C(\C#N)C(=O)Nc2cccc3ncccc23)o1,59.6% (active)
2,Cc1[nH]c2ccccc2c1CCN(Cc1cccs1)C(=S)NC(C)(C)C,5.63% (inactive)
3,Cc1cnc(CN(C)C(=O)CC2C(=O)NCCN2Cc2cccc(F)c2F)[nH]1 (configuration not stated),9.56% (inactive)
4,CC(c1cccnc1)N(CCN(C)C)C(=O)Nc1ccc(Cl)c(Cl)c1 (configuration not stated),-1.61% (inactive)
5,Cc1ccccc1Nc1nc(N)nc(CSc2ccccc2)n1,6.58% (inactive)
6,CCCn1c(C2CCCN2c2nc(-c3ccc(OC)cc3)cs2)nc2ccccc21 (configuration not stated),9.35% (inactive)
7,CCCn1c(C2CCCN2c2nc(-c3ccc(C)cc3)cs2)nc2cc(Cl)c(N3CCCCC3)cc21 (configuration not stated),34.6% (active)
8,COc1cc(/C=C2\Oc3ccc(C#Cc4ccc(O)cc4)cc3C2=O)cc(OC)c1,-7.59% (inactive)
9,CC(C)c1ccc(C2C(C(=O)c3ccco3)=C(O)C(=O)N2CC2CCCO2)cc1 (configuration not stated),4.96% (inactive)
10,COC(=O)c1cc(C(=O)N(Cc2ccccc2)c2ccccn2)cc([N+](=O)[O-])c1,3.82% (inactive)
11,COCCNC(=O)Nc1ccc2nc(-c3ccco3)c(-c3ccco3)nc2c1,69.3% (active)
12,Cc1c(CN2CCCCC2)c(O)n(CCO)c(=O)c1C#N,7.69% (inactive)
13,C[n+]1ccc(/C=C/c2c[nH]c3ccccc23)cc1,55.5% (active)
14,COc1ccc2[nH]c(=O)c(CN(Cc3cccnc3)S(=O)(=O)c3ccccc3F)cc2c1,8.84% (inactive)
15,CS(=O)(=O)c1ccc(C(=O)NNC(=O)c2cccs2)cc1,1.25% (inactive)
16,Cc1ccccc1Nc1nc(N)nc(CSc2nnc3ccccn23)n1,35.3% (active)
17,CC(=O)N1CCN(S(=O)(=O)c2cccc(C(=O)NC3CCC(C)CC3)c2)CC1 (configuration not stated),1.54% (inactive)
18,COc1cc(S(=O)(=O)N2CCN(C(=O)C3CC3)CC2)ccc1NC(C)=O,3.97% (inactive)
19,CCOC(=O)CN(C)S(=O)(=O)c1ccc(-c2cc(C(=O)OC)sc2C(F)(F)F)cc1,9.97% (inactive)

row,SMILES,inhibition
1,Cc1ccc(/C=N/NC(=O)CSc2nc3ccccc3o2)cc1,13.4% (inactive)
2,COC(=O)c1sccc1NN1C(=O)c2ccccc2C1=O,4.27% (inactive)
3,CCOC(=O)c1cnc2nc(SCc3ccccc3Cl)[nH]n2c1=O,-4.26% (inactive)
4,COc1cc(C(=O)NCc2ccc3c(c2)cc(C)n3C)cc(OC)c1OC,34.8% (active)
5,O=C1c2ccccc2C(=O)c2c1cccc2N1CCN(C/C=C/c2ccccc2)CC1,9.38% (inactive)
6,CCN(CC(=O)Nc1ccccc1OC)C(=O)Cn1cnc2ccccc2c1=O,4.15% (inactive)
7,COc1cccc(-n2c(SCC(=O)NC3CCS(=O)(=O)C3)nc3ccccc3c2=O)c1 (configuration not stated),1.53% (inactive)
8,Cc1cc(C)n(-c2nc(O)cc(=O)[nH]2)n1,4.97% (inactive)
9,CN1c2ccc(C=O)c3c(C=O)ccc(c23)N(C)C1(C)C,134% (active)
10,COc1ccc(NC(=O)C(C)SCc2ccccc2)cc1 (configuration not stated),4.3% (inactive)
11,CC(C)(C)CN1CCNC(=O)C1CC(=O)NC1Cc2ccccc2C1 (configuration not stated),8.53% (inactive)
12,COc1cccc(NC(=S)N(CCc2c(C)[nH]c3ccccc23)Cc2ccco2)c1,2.83% (inactive)
13,COCCn1c(N)c(N(Cc2ccccc2)C(=O)C2CCCCC2)c(=O)[nH]c1=O,7.47% (inactive)
14,Cc1ccc(C(=O)NC(=S)Nc2ccccc2C)cc1,-1.38% (inactive)
15,COc1ccc(C(=O)CN2C(=O)NC3(CCc4ccccc43)C2=O)c(OC)c1 (configuration not stated),0.18% (inactive)
16,Cc1cc(N2C(=O)C(O)=C(C(=O)c3ccc(C)o3)C2c2ccc(OCc3ccccc3)cc2)no1 (configuration not stated),12.7% (inactive)
17,CN1CCN(c2ccccc2NC(=O)COc2ccc(C3CCCCC3)cc2)CC1,2.44% (inactive)
18,CCOC(=O)C(C)n1cnc2c(nnn2-c2ccc(F)cc2)c1=O (configuration not stated),2.21% (inactive)
19,COc1ccc(C2=CC(c3cccc(OC)c3)n3nnnc3N2)cc1 (configuration not stated),14.6% (inactive)

row,SMILES,inhibition
1,CCC(C)[C@@H](C(=O)N1CCNCC1)n1cc(CCCCN)nn1 (some centres not stated),3.86% (inactive)
2,COc1ccc(-c2onc3ccc(C(C)=O)cc23)cc1,169% (active)
3,O=C(O)c1cc(Cl)c(Cl)cc1C(=O)Nc1cccc2ncccc12,7.15% (inactive)
4,COc1ccc(C)cc1S(=O)(=O)N1CCN(S(=O)(=O)c2cc(C(=O)O)ccc2C)CC1,-3.62% (inactive)
5,CN(Cc1ccc(F)cc1)C(=O)CN1C(=O)c2ccccc2S1(=O)=O,-0.45% (inactive)
6,CC[C@]1(O)CC2CN(CCc3c([nH]c4ccccc34)[C@@](C(=O)OC)(c3cc4c(cc3OC)N(C=O)[C@H]3[C@@](O)(C(=O)OC)[C@H](OC(C)=O)[C@]5(CC)C=CCN6CC[C@]43[C@@H]65)C2)C1 (some centres not stated),8% (inactive)
7,Cc1cccc(N=C2NC(=O)CS2)c1C,5.66% (inactive)
8,O=C(Nc1ccccc1)N1CCN(C(=O)Nc2ccccc2)CC1,3.08% (inactive)
9,O=C1c2cccc(OCC(=O)N3N=C(c4cccs4)CC3c3ccc(F)cc3)c2CCN1Cc1ccccc1 (configuration not stated),-0.98% (inactive)
10,COc1cccc(-c2nc(CS(=O)CC(=O)NCc3ccc(F)cc3)c(C)o2)c1 (configuration not stated),-0.05% (inactive)
11,C=CC[n+]1c(-c2ccc(C)cc2)csc1NNC(=O)Nc1ccccc1,-11.8% (inactive)
12,O=C(CCN1CCc2ccccc2C(O)(c2ccccc2)C1)c1ccc2c(c1)OCCO2 (configuration not stated),8.71% (inactive)
13,CN1C(=O)c2cccc3c(N)ccc(c23)C1=O,198% (active)
14,Cc1cc(=O)oc2cc(OCC3CC(c4ccccc4Cl)=NO3)ccc12 (configuration not stated),4.3% (inactive)
15,Cc1csc(/N=C/N(C)C)c1C#N,7.85% (inactive)
16,O=C(COC(=O)C1CC2CCCC(C1)C2=O)NC(=O)c1ccccc1 (configuration not stated),0.04% (inactive)
17,CCN1/C(=C\c2ccc3ccccc3[n+]2CC)Sc2cc(C)ccc21,61.6% (active)
18,Nc1cccc2c1C(=O)N(Cc1nnc(-c3ccccc3Br)o1)C2=O,37% (active)
19,COc1ccc(/C=C(\C#N)c2c[nH]c3ccccc23)cc1,8.67% (inactive)
